# High-throughput results (PubChem BioAssay)
# Hits are enriched below; roughly 1.5% of the tested compounds scored in any of these assays.
# FEN1 inh – inhibitors of human flap endonuclease 1; P39748; Recombinant FEN1 flap cleavage, fluorescence, 15 min; Potency, µM (top dose mostly 114 µM), inactives show at the top dose activity change, negative = inhibition, actives largely listed as inhibitors; hit rate 0.35% among 390,000; note: potency is the fitted concentration of half-maximal effect; nearly all actives have a fitted effect of over 65% in size
#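 Read-out was taken twice, immediately and after 15 min, following addition of 50 nM substrate to 10 nM FEN1 that had sat with test compound for 15 min at room temperature. Curves came from a four-parameter Hill model.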
# RECQ1 inh-1 – inhibitors of human RECQ1 DNA helicase. AID 2549. RECQ1 DNA unwinding, red fluorescence kinetic read. hit rate 0.54% among 240,000. P46063. Potency, µM (series often up to 57.3 µM), without a hit: top-dose activity, negative = inhibition, most hits filed as inhibitors;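 note: potency is the fitted concentration of half-maximal effect; plate controls were vehicle for no effect and no enzyme for full effect; nearly all actives have a fitted effect of over 30% in size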
#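 50 nM RECQ1T1 preincubated 15 min with compound in Tris pH 8.0 buffer with MgCl2, DTT, Tween-20 and 2.5 ug/ml poly(dI-dC); started with 200 nM TAMRA/BHQ-2 forked duplex and 2 mM ATP. Unwinding read as fluorescence (525/598 nm), two reads 2 h apart.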
# PI5P4Ka inh – blocks human PI5P4K alpha kinase activity. P48426. PI5P4Kalpha enzyme, ADP-Glo luminescence, 60 min; stronger effect = lower value. max response, %. hit rate 1.2% among 330,000. AID 652105; active = max response of -50% or lower; inconclusive = between -30% and -50%; inactive = -30% or higher; note: value at the top dose of about 77 µM
#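 Human PI5P4Kalpha with substrate in 0.038 M HEPES pH 7.4, 0.28 mM EGTA, 0.1% CHAPS, 5% DMSO; reaction started with 5 microM ATP (final), 60 min at room temperature. ADP formed read by ADP-Glo luminescence.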
# APE1 inh – APE1 (human) endonuclease inhibition; recombinant APE1, TAMRA/BHQ-2 abasic DNA cleavage fluorescence; Potency, µM (series often up to 65.8 µM), inactives show at the highest dose activity change, negative = inhibition, actives largely listed as inhibitors; P27695; hit rate 0.35% among 350,000;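 note: potency is the fitted concentration of half-maximal effect; plate controls were vehicle for no effect and reference inhibitor for full effect; nearly all actives have a fitted effect of over 55% in size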
#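 Incision of a quenched TAMRA/BHQ-2 THF abasic-site duplex (50 nM) by 0.75 nM APE1, after 15 min compound preincubation, measured as fluorescence increase over three 60 s reads. Values normalized to buffer, DMSO and NSC13755 control wells.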
# BLM inh – blocks DNA unwinding by human BLM helicase; P54132; recombinant BLM DNA unwinding, fluorescence dequenching; Potency, µM (titrated, usually from 56.1 µM), without a hit: top-dose activity change, negative = inhibition, most hits filed as inhibitors; hit rate 0.2% among 350,000;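 note: potency is the fitted concentration of half-maximal effect; plate controls were vehicle for no effect and no enzyme for full effect; nearly all actives have a fitted effect of over 35% in size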
# KAT2A inh – inhibitors of human GCN5L2 histone acetyltransferase; hit rate 0.21% among 390,000; AID 504327; GCN5L2 HAT assay, ThioGlo1 CoA-SH fluorescence; Potency, µM (series often up to 58.9 µM), without a hit: at the top dose activity change, negative = inhibition, hits mostly inhibitors; Q92830; note: potency is the fitted concentration of half-maximal effect
# Target sequence (Q92830 whole entry, looked up): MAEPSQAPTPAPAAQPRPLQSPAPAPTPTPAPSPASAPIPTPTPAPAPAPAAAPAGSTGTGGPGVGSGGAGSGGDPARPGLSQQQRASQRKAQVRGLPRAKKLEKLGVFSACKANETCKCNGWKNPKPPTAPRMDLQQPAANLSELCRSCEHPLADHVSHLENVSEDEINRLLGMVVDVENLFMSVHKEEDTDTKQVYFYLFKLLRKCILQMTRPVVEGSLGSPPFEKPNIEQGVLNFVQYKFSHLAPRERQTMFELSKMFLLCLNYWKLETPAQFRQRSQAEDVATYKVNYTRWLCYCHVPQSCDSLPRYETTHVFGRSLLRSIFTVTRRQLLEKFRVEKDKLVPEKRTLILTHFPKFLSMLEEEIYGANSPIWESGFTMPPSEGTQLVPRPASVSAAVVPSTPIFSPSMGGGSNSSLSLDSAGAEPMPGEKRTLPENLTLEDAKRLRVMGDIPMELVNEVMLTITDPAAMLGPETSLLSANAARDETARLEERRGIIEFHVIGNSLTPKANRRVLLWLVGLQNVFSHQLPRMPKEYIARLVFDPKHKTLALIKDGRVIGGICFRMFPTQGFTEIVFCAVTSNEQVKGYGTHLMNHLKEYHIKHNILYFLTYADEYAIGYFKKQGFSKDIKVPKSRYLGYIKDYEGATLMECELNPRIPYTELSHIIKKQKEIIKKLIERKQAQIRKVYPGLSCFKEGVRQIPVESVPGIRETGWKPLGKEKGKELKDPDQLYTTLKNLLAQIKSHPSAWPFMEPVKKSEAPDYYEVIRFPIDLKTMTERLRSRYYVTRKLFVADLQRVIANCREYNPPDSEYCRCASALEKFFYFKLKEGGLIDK
#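 Free CoA generated was detected with ThioGlo1 (50uM) fluorescence at Ex340nm/Em540nm, read immediately and after 20 min at room temperature. Enzyme, 20 nM in HEPES pH 7.5 buffer, saw compounds 15 min before adding 75uM H3(1-25) peptide and 70uM acetyl-CoA.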
# RECQ1 inh conf – confirmation of human RECQ1 helicase inhibitors. shares compounds with RECQ1 inh-1. RECQ1 helicase DNA unwinding, fluorescence. Potency, µM (top dose mostly 229 µM), for inactives: at the highest dose activity change, negative = inhibition, most hits filed as inhibitors. hit rate 28% among 610. AID 2708; note: potency is the fitted concentration of half-maximal effect; nearly all actives have a fitted effect of over 45% in size
# ADP FP counter – counter-screen for RECQ1 inhibitors: ADP displacement; Potency, µM (titrated, usually from 228 µM), for the others: at the top dose activity change, negative = inhibition, hits mostly inhibitors; hit rate 27% among 530; shares compounds with RECQ1 inh-1; ADP fluorescence polarization displacement counterscreen; note: potency is the fitted concentration of half-maximal effect; nearly all actives have a fitted effect of over 45% in size
# RECQ1 inh-2 – blocks human RECQ1 DNA unwinding | Potency, µM (titrated, usually from 119 µM), inactives show top-dose activity, negative = inhibition, actives largely listed as inhibitors | AID 504841 | shares compounds with RECQ1 inh-1 | hit rate 15% among 1,100 | recombinant RECQ1 DNA unwinding, red fluorescence; note: potency is the fitted concentration of half-maximal effect; nearly all actives have a fitted effect of over 50% in size
# An asterisk follows results filed as active; i = inactive; ? = inconclusive; · = no result given; ! = repeats disagree; [ ] = another dose, or the depositor's remark. Unless noted, calls come from the whole dose curve; as a rule, active = well fitted curve in the direction sought with a large enough effect; inconclusive = small, poorly fitted or top-dose-only effect, or another doubt; inactive = no such curve, though single readings can be large; an effect the other way counts as inactive or inconclusive. Unless noted, % is set by controls: 0 for no effect and ±100 for the full control effect.
SMILES,FEN1 inh,RECQ1 inh-1,PI5P4Ka inh,APE1 inh,BLM inh,KAT2A inh,RECQ1 inh-2,others
O=C(C[N+]1(CC(O)c2ccccc2)CCOCC1)c1ccccc1 (stereo not drawn),18.7%,·,·,·,·,·,·,
Cc1ccc2nc(N3C(=O)C(O)=C(C(=O)c4ccc(C)o4)C3c3ccco3)sc2c1 (stereo not drawn),-16.8%,·,?,-3.5%,·,-16.0%,·,
COc1cccc(-c2nnc(SC(C(=O)c3c[nH]c4ccccc34)c3ccccc3)n2C)c1 (stereo not drawn),8.2%,-7.4%,-4.4,-5.9%,-4.1%,1.9%,·,RECQ1 inh conf=2.1%;ADP FP counter=14.6%
Cc1cc(C(F)(F)F)n2[nH]c(=O)c(N=Nc3ccccc3)c2n1,-0.4%,10µM*,-2.3,0.1%,3.0%,-21.2%,·,RECQ1 inh conf=2.6%[114 µM];ADP FP counter=12.8%[91.9 µM]
CC(C)/C=C1\CC/C(=C\c2ccc(N(C)C)cc2)C1=O,-11.4%,-10.2%,5.4,-5.1%,-4.1%,1.0%,·,
C=C[C@H](CC(C)C)N(Cc1ccccc1)S(=O)(=O)N(Cc1ccccc1)[C@H](C=C)CC(C)C,2.1%,·,·,·,·,·,·,
CCCCn1c(-c2cc(Cl)ccc2OC)n[nH]c1=S,1.3%,2.3%,·,-0.3%,-6.8%,·,·,
CC1CCCN(C(=S)SCC(=O)c2cc(Br)cc(Br)c2O)C1 (stereo not drawn),50.1µM*,?,-4.1,-7.2%,-8.2%,18.5%,-19.9%,
Cc1ccccc1OCC(=O)NCC(=O)OCC(=O)c1ccc(Br)cc1,-3.2%,·,·,·,·,·,·,
CC(=O)N1CCc2cc(S(=O)(=O)NCc3ccc(C)cc3)ccc21,-6.6%,·,-0.1,44.5%,-0.6%,-2.6%,·,
CCNc1ncc2nc(-c3ccc(F)cc3)c(=O)n(CCc3ccccc3)c2n1,·,28.2µM*,·,-0.1%,-12.0%,-3.6%,79.4µM*,
CC(=O)OC1CCC2(C)C3CCC4(C)C(CC5CCCCC54C(C)=O)C3CC(=O)[C@@]2(O)C1 (stereo partly drawn),·,-1.3%,·,-0.7%,-3.1%,·,·,
CN(C)c1ccc(/C=C/c2c(Br)cnc3ccccc23)cc1,-21.4%,·,·,·,·,·,·,
O=C(O)CCCC(=O)N1CCc2cc(S(=O)(=O)N3CCc4ccccc43)ccc21,-1.8%,-1.8%,7.3,-0.7%,0.9%,-10.0%,·,RECQ1 inh conf=12.3%;ADP FP counter=7.8%
O=C(O)CCCCCn1c(SCC(=O)Nc2ccc(F)cc2)nc2ccsc2c1=O,-14.6%,i,-4.8,-2.5%,-1.3%,-2.6%,·,RECQ1 inh conf=4.7%;ADP FP counter=-4.0%
O=[N+]([O-])c1ccc(O)c(C=Nc2ccc3c(c2)OCO3)c1,-2.8%,20.9%,-17.3,14.7%,-8.8%,?,·,
CC[C@H](C)[C@H](NC(=O)[C@H](Cc1ccc(O)cc1)NC(=O)[C@@H](NC(=O)[C@@H](N)CCCN=C(N)N)C(C)C)C(=O)N[C@@H](Cc1cnc[nH]1)C(=O)N1CCC[C@H]1C(=O)N[C@@H](Cc1ccccc1)C(=O)O,·,14.7%,·,12.6%,0.5%,48.6%,·,
CCOC(=O)c1ccc(CC(=O)c2ccc(O)c(O)c2O)o1,14.1µM*,1.41µM*,?,?,-5.8%,-11.7%,·,RECQ1 inh conf=5.0%[114 µM];ADP FP counter=1.8%[91.9 µM]
O=C(Cn1nc(C(=O)O)c2ccccc2c1=O)Nc1nc(-c2ccccc2)cs1,-5.7%,i,5.8,-4.5%,-8.6%,-1.2%,·,RECQ1 inh conf=2.4%;ADP FP counter=6.6%
N[C@@H](CCC(=O)N[C@@H](CS)C(=O)NCC(=O)O)C(=O)O,·,·,·,-2.7%,·,·,·,
CC1(C)CCC2=C(O1)c1ccccc1C(=O)C2=O,?,17.8µM*!,·,-7.1%,·,-15.4%,·,RECQ1 inh conf=?;ADP FP counter=53.3%
S=C(Nc1cccnc1)Nc1cccc2cnccc12,2.4%,4.2%,-28.1,-5.2%,-16.5%,-0.7%,·,
Cc1ccc(SCC(=O)Nc2cccc(C)c2)cc1,1.5%,25.1µM*,1.5,-2.0%,-0.2%,-10.9%,-11.9%,
O=C(O)c1ccccc1C(=O)Nc1nccs1,-11.7%,-4.0%,5.0,1.1%,-0.5%,-0.6%,·,
CC(C)Cn1c(N)c(C(=O)COC(=O)c2cc(-c3ccccc3)nc3ccccc23)c(=O)n(C)c1=O,11.3%,-5.2%,2.0,-2.5%,-9.4%,-4.0%,·,
CO[C@H]1C[C@H](O[C@H]2[C@H](C)[C@@H](O[C@@H]3O[C@H](C)C[C@H](N(C)C)[C@H]3OC(C)=O)[C@@H](C)C[C@]3(CO3)C(=O)[C@H](C)[C@@H](OC(C)=O)[C@@H](C)[C@@H](C)OC(=O)[C@@H]2C)O[C@@H](C)[C@@H]1OC(C)=O,·,·,·,1.9%[21 µM],·,·,·,
CCOc1ccccc1Nc1nnc(SCC(=O)Nc2ccc3[nH]c(=O)[nH]c3c2)s1,0.6%,i,-20.7,-11.3%,-14.4%,16.6%,·,
O=C(O)c1cc(-c2ccco2)nc2ccc(Br)cc12,12.6µM*!,3.16µM*!,-87.2*!,12.6µM*,-12.5%,?,?,RECQ1 inh conf=44.7µM*;ADP FP counter=?
